The structures appear in SMILES notation. Activity calls are given as the source filed them. Rule for the calls: active = hit-call score of the fitted dose curve at least 0.9, where 1 is the maximum; inactive = score below 0.9.

From PubChem BioAssay (EPA / NIEHS) come the findings set out here.

Chain of Nuclear factor erythroid 2-related factor 2 (Homo sapiens) (Q16236 whole entry, looked up): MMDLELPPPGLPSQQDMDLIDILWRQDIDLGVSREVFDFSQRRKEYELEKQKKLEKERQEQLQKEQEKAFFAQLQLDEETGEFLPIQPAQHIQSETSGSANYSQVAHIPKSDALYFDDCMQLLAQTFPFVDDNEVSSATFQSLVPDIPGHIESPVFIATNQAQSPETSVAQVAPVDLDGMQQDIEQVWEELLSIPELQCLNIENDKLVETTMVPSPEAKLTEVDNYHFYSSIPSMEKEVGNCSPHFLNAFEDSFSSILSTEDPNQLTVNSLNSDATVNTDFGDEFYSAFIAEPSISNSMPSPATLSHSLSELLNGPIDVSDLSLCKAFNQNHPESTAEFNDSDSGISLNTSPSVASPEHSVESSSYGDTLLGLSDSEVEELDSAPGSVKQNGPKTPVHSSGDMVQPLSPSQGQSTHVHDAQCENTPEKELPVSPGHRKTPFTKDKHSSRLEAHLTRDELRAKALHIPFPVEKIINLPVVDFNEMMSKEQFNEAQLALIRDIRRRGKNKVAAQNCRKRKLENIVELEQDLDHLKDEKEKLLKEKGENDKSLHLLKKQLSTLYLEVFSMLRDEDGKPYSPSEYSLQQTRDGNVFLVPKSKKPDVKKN

Read-out in the experiment: Nuclear factor erythroid 2-related factor 2 (Homo sapiens) (UniProt Q16236)
In words: LTEA_HepaRG_NFE2L2: Life Technologies and Expression Analysis (LTEA) Assay for Nuclear factor erythroid 2-related factor 2 (NFE2L2) Transcription Factor using HepaRG (AID 2283527).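 For outcome: TaqMan qRT-PCR transcript level normalised to ACTB GAPDH and POLR2A housekeeping genes.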 The following applies: mRNA level, 48 h; actives raise or lower the signal. How it is done: LTEA_HepaRG is a cell based, multiplexed-readout assay that uses HepaRG, a human liver cell line, with measurements taken at 48 hours after chemical dosing on a 96-well plate.LTEA_HepaRG_NFE2L2 is one of 102 assay component(s) measured in the LTEA HepaRG cell culture assay. It is a marker of Inflammation/injury.Data from the assay component LTEA_HepaRG_NFE2L2 was analyzed into 1 endpoint. This assay endpoint, LTEA_HepaRG_NFE2L2, was analyzed with bidirectional fitting relative to DMSO as the negative control and baseline of activity. Using a type of inducible reporter, measures of mRNA induction for gain or loss-of-signal activity can be used to understand regulation of transcription factor activity. To generalize the intended target to other relatable targets, this assay endpoint is annotated to the dna binding intended target family, where the subfamily is basic leucine zipper.
A total of 1060 chemcials from the ToxCast library were tested in eight-point concentration-response experiments. Cell culture and cytotoxicity assays were conducted at Thermo Fisher Scientific's Custom Services facility (Madison, WI). A single lot of human HepaRG cells (Thermo Fisher Scientific, Frederick, MD) was used for the cell culture experiments. 96-well format collagen type I coated plates of human HepaRG cells were prepared using established methods. Briefly, cryopreserved HepaRG cells were thawed, plated at a density of approximately 100,000 cells/well in HepaRG Thaw, Plate, and General Purpose media (HPRG770, Thermo Fisher Scientific), and incubated for 48 hours. 0.5% DMSO was selected as vehicle control to balance the requisite need of DMSO in HepaRG cultures to maintain differentiation (for example, baseline metabolism, proportions of hepatocytes vs. cholangiocytes), while enabling further hepatic receptor pathway activation (for example, PXR and CAR) in response to chemical exposure. 48 hours after plating, the culture medium was replaced with HepaRG Serum-Free Incudtion Media. Cells were exposed to each test chemical in duplicate and maintained in CO2 incubators for another 48 hours. Chemical plates were thawed to room temperature and 200x concentrations of treatment groups were prepared. 8-point conentration-reponse curves were made with the highest exposure at 100 uM, followed by half-log dilutions, all in 0.5% DMSO. Each test plate contained variouse controls, induction positive controls (1mM phenobarbital), cytotoxicity positive controls ([…] aflatoxin B1), vehicle controls (0.5% DMSO), and total lysis controls (0.5% DMSO). Cell morphology images were taken using an Essen IncuCyte FLR automated microscope, with six 96-well plates imaged in about 24 minutes. Images were captured and exported and JPEG files. Spent culture media was transfered to black-well plates for the LDH assay, and remaining media was sorted at -80 C for later use. Cells were treated with RLT buffer and frozen until shipped for gene expression analysis. Total RNA was isolated from the cell suspension in 75 uL of Buffer RLT (Qiagen, Germantown, MD 20874) by Quintiles/Expression Analysis (Durham, NC) using a custom isolation procedure. Total RNA from each plate well was transferred to a preamplification plate. Fluidigm's 96.96 Dynamic ArrayTM (Fluidigm, Amsterdam, the Netherlands) technology was used for gene expression analyses by quantitative reverse transcription polymerase chain reaction (qRT-PCR, performed by Quintiles/Expression Analysis, Durham, NC)89. Standard TaqManTM Assays (Applied Biosystems/ThermoFisher Scientific, Foster City, CA) were used to assess the expression of 93 genes selected based on their selectivity and sensitivity to important hepatic receptors known to be modulated by environmental chemicals; importance in human hepatocyte functionality; and hepatotoxicity. […]
Take `c1ccc2c(c1)ccc1ccccc12`: the compound was called inactive.
Turning to `OC1CCCCC1`, the call was inactive.
Consider `OCCC(F)(F)C(F)(F)C(F)(F)C(F)(F)C(F)(F)C(F)(F)C(F)(F)C(F)(F)F`, for which the call was inactive.
For `CCC(=C(c1ccc(O)cc1)c1ccc(OCCN(C)C)cc1)c1ccccc1`, the call was inactive.
Take `CN1CCC[C@H]1c1cccnc1`: the outcome was inactive.
In the case of `CCCCC(CC)COC(=O)CCCCC(=O)OCC(CC)CCCC` (stereo not given), the compound was classed as inactive.
Still for that read-out and setting: the same measure for `CCCOC(=O)c1ccc(O)cc1`: “inactive”; for `CC(C)(C)c1ccc(O)c(C(C)(C)C)c1`: “inactive”.
On to `CCc1ccc(CCOc2ccc(CC3SC(=O)NC3=O)cc2)nc1` (stereo not given), for which the AC50 was 50 µM (active).
Regarding `CCCCCCCCOC(=O)CCCCCCCCC(=O)OCCCCCCCC`, the compound was classed as inactive.
Turning to `COCC(C)OCC(C)O` (stereo not given), the call was inactive.
For `CC(C)(C)c1cc(C(C)(C)C)c(O)c(C(C)(C)C)c1`, the call was inactive.
As to `CC(C)CCCCCCOC(=O)CCCCC(=O)OCCCCCCC(C)C`, the compound was called inactive.
With `CN1CCN(c2ccccc2/C=C2\SCCN(c3ccc(Cl)c(Cl)c3)C2=O)CC1`, the AC50 is 79.5 µM (active).
Consider `CCCOc1sc(C(=O)N2CCC(c3cc(CN)ccc3F)CC2)c(C)c1Br`, for which the call was inactive.
As to `c1ccc2cc3c(ccc4ccccc43)cc2c1`, the compound was classed as inactive.
Consider `CC(O)CO` (stereo not given), for which the call was inactive.
For the compound `CC(=O)CC(C)(C)O`, the compound was called inactive.
As for `O=C(O)c1ccccc1C(c1ccc(O)cc1)c1ccc(O)cc1`, the outcome was inactive.
As to `CCCCCCCC(=O)O`, the AC50 is 12.3 µM (active).
For the compound `C[C@@H]1C[C@H]2[C@@H]3CCC4=CC(=O)C=C[C@]4(C)[C@@]3(F)[C@@H](O)C[C@]2(C)[C@@]1(O)C(=O)COP(=O)(O)O`, the result was inactive.
For the compound `O=c1c(-c2ccc(O)cc2)coc2cc(O)ccc12`, the call was inactive.
For the compound `CC(=O)NC1(c2cccc(F)c2)CCN(CC[C@@]2(c3ccc(Cl)c(Cl)c3)CN(c3ccccc3)C(=O)CO2)CC1`, the AC50 is 76.3 µM (active).
On to `Oc1cc2ccccc2c2ccccc12`, for which the outcome was inactive.
For the compound `CC1=C(/C=C/C(C)=C/C=C/C(C)=C/C(=O)O)C(C)(C)CCC1`, the AC50 was 20.4 µM (active).
In the case of `CCCCC(CC)COC(=O)CCCCC(=O)OCc1ccccc1` (stereo not given), the result was inactive.
`CCc1nn(C2CCCCC2)c2cc(C3(C#N)CCC(C(=O)O)CC3)ccc12` (stereo not given): the AC50 was 50 µM (active).
On to `ClC1=C(Cl)C(Cl)(Cl)C(Cl)=C1Cl`, for which the compound was classed as inactive.
Regarding `CN(C)C=O`, the compound was called inactive.
`CCC(C)(C)C1CCC(O)CC1` (stereo not given): the compound was classed as inactive.
Turning to `CCCCCCCCCCCCc1ccccc1S(=O)(=O)O`, the AC50 is 19.9 µM (active).
For the compound `C=C(C)C(=O)OCCC(F)(F)C(F)(F)C(F)(F)C(F)(F)C(F)(F)C(F)(F)F`, the outcome was inactive.
Regarding `CCCCOCCO`, the call was inactive.
For the compound `CC#C[C@]1(O)CC[C@H]2[C@@H]3CCC4=CC(=O)CCC4=C3[C@@H](c3ccc(N(C)C)cc3)C[C@@]21C`, the AC50 is 50 µM (active).
With `CCCCCCCCC(=O)O`, the outcome was inactive.
In the case of `CC(C)(C)c1cccc(C(C)(C)C)c1O`, the compound was called inactive.
Consider `NC(=O)N1C(=O)C(C(=O)c2cc(Cl)cs2)c2cc(F)c(Cl)cc21` (stereo not given), for which the AC50 is 31.8 µM (active).
For `COCC(C)O` (stereo not given), the compound was called inactive.
The same measure, in the same setting: the same measure for `Cc1cc(C)c(O)c(C)c1`: “inactive”; for `O=[N+]([O-])c1ccc(O)cc1`: “inactive”.

A word on the AC50: it is the concentration giving half of the maximal activity seen.
